In PubChem BioAssay (NCATS):
Where “and” joins values, the source holds several entries; their conditions need not be identical. Equal values may be shown once. Results filed as inconclusive are left out. A structure can be active in one record and inactive in another. Calls of active or inactive are those of the source. Unless noted, calls follow the shape of the dose curve; as a rule, active = well fitted curve in the direction sought with a large enough effect; inconclusive = small, poorly fitted or top-dose-only effect, or another doubt; inactive = no such curve, though single readings can be large; an effect the other way counts as inactive or inconclusive.

Assays:
[1] = target: Calcium and integrin-binding protein 1 (Homo sapiens) (UniProt Q99828); experiment: Validation qHTS for Identification of Calcium Integrin Binding protein 1 (CIB1) Competitor (AID 1508618); also: potency is read from the fitted curve at half-maximal effect
Sequence of Calcium and integrin-binding protein 1 (Homo sapiens) (Q99828 whole entry, looked up): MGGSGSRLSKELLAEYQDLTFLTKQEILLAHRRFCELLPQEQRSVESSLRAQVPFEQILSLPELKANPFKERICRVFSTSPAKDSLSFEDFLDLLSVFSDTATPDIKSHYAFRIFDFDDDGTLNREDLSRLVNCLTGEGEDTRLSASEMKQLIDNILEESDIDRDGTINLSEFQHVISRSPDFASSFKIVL
Procedure, shortened: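 CIB1-GST (1 uM final) in 5 mM HEPES pH 7.4, 125 mM NaCl, 5 mM CaCl2, 0.01% Tween20 was preincubated 15 min at room temperature with compound (up to 114 uM), then FITC-alphaIIb peptide (100 nM) added for 15 min; fluorescence polarization read.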

[2] = target: Calcium and integrin-binding protein 1 (Homo sapiens) (UniProt Q99828); experiment: Primary qHTS for Identification of Calcium Integrin Binding Protein 1 (CIB1) Competitor (AID 1508620); also: potency is read from the fitted curve at half-maximal effect
Procedure, shortened: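 Fluorescence polarization competition: GST-tagged CIB1 (1 uM final) preincubated with compound 15 min at room temperature, then FITC-labelled alphaIIb peptide (100 nM final) added. After 15 min at room temperature, polarization read at Ex 480/Em 540.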

[3] = Primary qHTS for small molecule stabilizers of the endoplasmic reticulum resident proteome: Secreted ER Calcium Modulated Protein (SERCaMP) assay (AID 1508630); also: % is scaled to controls: 0 for no effect and ±100 for the full control effect
Procedure, shortened: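 The SH-SY5Y reporter protocol was run at 3 concentrations up to 38.3 uM (primary) or 11 concentrations (follow-up): 16 h compound, 100 nM thapsigargin for 4 h, then extracellular luciferase luminescence.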

[4] = Counterscreen qHTS for small molecule stabilizers of the endoplasmic reticulum resident proteome: GLuc-NoTag assay (AID 1508627); also: potency is read from the fitted curve at half-maximal effect
Procedure, shortened: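 Counterscreen line: SH-SY5Y-GLuc-NoTag. Seed, 5 h; compound, 19 h; thapsigargin 100 nM, 4 h; 37C/5% CO2. Readout: secreted GLuc luminescence, coelenterazine 0.07x final, no lysis.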

[5] = target: Cytochrome P450 2C9 (Homo sapiens) (UniProt P11712); experiment: Cytochrome P450 family 2 subfamily C member 9 (CYP2C9) small molecule antagonists: luciferase biochemical (cell-free) qHTS assay (AID 1645842; active = well fitted curve in the direction sought with a large enough effect in the repeat runs; an effect the other way counts as inactive or inconclusive; also: series mostly up to about 57 µM; % is scaled to controls: 0 for no effect and ±100 for the full control effect; nearly all actives have a fitted effect of over 55% in size)
Sequence of Cytochrome P450 2C9 (Homo sapiens) (P11712 whole entry, looked up): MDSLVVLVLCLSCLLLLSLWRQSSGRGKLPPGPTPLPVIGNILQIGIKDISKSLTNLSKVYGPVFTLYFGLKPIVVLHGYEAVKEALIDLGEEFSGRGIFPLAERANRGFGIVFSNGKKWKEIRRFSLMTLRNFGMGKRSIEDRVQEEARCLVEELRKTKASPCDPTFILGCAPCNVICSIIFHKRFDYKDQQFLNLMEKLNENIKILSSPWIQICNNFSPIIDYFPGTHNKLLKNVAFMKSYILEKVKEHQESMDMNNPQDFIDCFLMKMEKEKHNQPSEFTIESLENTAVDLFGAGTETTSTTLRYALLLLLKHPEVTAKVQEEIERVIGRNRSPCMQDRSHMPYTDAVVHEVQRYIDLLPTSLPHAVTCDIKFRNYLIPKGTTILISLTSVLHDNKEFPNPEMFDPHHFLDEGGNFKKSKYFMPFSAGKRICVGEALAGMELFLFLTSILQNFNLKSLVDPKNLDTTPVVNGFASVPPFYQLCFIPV
Procedure, shortened: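 P450-Glo CYP2C9 system: proluciferin substrate with enzyme in mix containing 0.4% BSA, 10 min at room temperature, then NADPH regeneration solution added and incubated 1 h at 37C. Detection reagent stopped reaction; luminescence read after 20 min as RLU.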

[6] = A High-Content qHTS Against Drug Library for the Identification of Small Molecules that Inhibit DYT1 Early Onset Primary Dystonia-Associated Cell Pathology (AID 1645839; calls by dose curve; also: potency is read from the fitted curve at half-maximal effect)
Procedure, shortened: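 Cells were seeded and left for 24 h, then dosed with compound alongside tetracycline induction of mutant EGFP-TorsinA. They were incubated for 48 h, fixed in 4% paraformaldehyde, permeabilized and imaged for mislocalization (%pathology) and cell count.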

[7] = Confirmatory qHTS for small molecule stabilizers of the endoplasmic reticulum resident proteome: Secreted ER Calcium Modulated Protein (SERCaMP) assay (AID 1508628); also: nearly all actives have a fitted effect of over 40% in size; also: potency is read from the fitted curve at half-maximal effect
Procedure, shortened: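 Reporter secretion upon ER calcium depletion (100 nM thapsigargin, 4 h, 37C) is measured as medium luminescence with coelenterazine, after 16 h compound pretreatment of SH-SY5Y-GLuc-SERCaMP cells; primary at three concentrations up to 38.3 uM, follow-up at 11 (up to 76.6 uM).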

[8] = Cell Viability qHTS for small molecule stabilizers of the endoplasmic reticulum resident proteome (AID 1508629); conditions: cell viability counter-screen, 100 nM thapsigargin for final 4 h;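 also: compound exposure about 46 h in total before the viability read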; also: potency is read from the fitted curve at half-maximal effect;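 as to max response: human SH-SY5Y neuroblastoma cells carrying the GLuc-SERCaMP reporter; % is scaled to controls: 0 for no effect and ±100 for the full control effect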
[9] = target: Cytochrome P450 2D6 (Homo sapiens) (UniProt P10635); experiment: Cytochrome P450 family 2 subfamily D member 6 (CYP2D6) small molecule antagonists: luciferase biochemical (cell-free) qHTS assay (AID 1645840; active = well fitted curve in the direction sought with a large enough effect in the repeat runs; an effect the other way counts as inactive or inconclusive; also: nearly all actives have a fitted effect of over 55% in size; also: potency is read from the fitted curve at half-maximal effect)
Sequence of Cytochrome P450 2D6 (Homo sapiens) (P10635 whole entry, looked up): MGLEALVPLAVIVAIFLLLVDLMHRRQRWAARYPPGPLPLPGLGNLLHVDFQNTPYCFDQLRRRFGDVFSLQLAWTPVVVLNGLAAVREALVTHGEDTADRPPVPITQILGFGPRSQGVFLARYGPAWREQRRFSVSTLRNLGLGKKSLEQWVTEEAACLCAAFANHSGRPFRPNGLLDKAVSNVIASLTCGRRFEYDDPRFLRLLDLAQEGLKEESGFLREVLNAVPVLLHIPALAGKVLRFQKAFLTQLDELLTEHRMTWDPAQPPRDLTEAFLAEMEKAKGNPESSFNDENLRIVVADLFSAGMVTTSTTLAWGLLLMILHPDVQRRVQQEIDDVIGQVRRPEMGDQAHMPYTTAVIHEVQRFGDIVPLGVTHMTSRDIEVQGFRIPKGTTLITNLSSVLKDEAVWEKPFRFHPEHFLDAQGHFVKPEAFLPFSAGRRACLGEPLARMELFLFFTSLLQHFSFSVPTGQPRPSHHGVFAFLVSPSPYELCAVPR
Procedure, shortened: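 P450-Glo CYP2D6 system: proluciferin substrate converted by enzyme to luciferin, read by luminescence proportional to activity. Enzyme-substrate mix with compound 10 min at room temperature, then NADPH regeneration 1 h before detection reagent.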

O=C1Cc2cc(CCN3CCN(c4nsc5ccccc45)CC3)c(Cl)cc2N1
inactive: Potency [1] | Potency [2] | Potency [3]

CN(C)CCC=C1c2ccccc2C=Cc2ccccc21
inactive: Potency [1] | Potency [2] | Potency [4] | Potency [5]

Fc1ccc([C@@H]2CCNC[C@H]2COc2ccc3c(c2)OCO3)cc1
inactive: Potency [1] | Potency [2] | Potency [3]

O=C(c1ccc(F)cc1)C1CCN(CCn2c(=O)[nH]c3ccccc3c2=O)CC1
inactive: Potency [1] | Potency [2] | Potency [4] | Potency [3] | Potency [6]

NCCc1cnc[nH]1
inactive: Potency [1] | Potency [2] | Potency [3] | Potency [6]

CCCCc1oc2ccccc2c1C(=O)c1cc(I)c(OCCN(CC)CC)c(I)c1
inactive: Potency [1] | Potency [2] | Potency [4] | Potency [7] | max response [8] 10.4% | Potency [3]

CC(C)C(=O)Nc1ccc([N+](=O)[O-])c(C(F)(F)F)c1
inactive: Potency [1] | Potency [2] | Potency [3] | Potency [6]

CN1CCN(C2=Nc3cc(Cl)ccc3Nc3ccccc32)CC1
inactive: Potency [1] | Potency [2]

O=C1c2c(O)ccc(O)c2C(=O)c2c(NCCNCCO)ccc(NCCNCCO)c21
active: Potency [1] 20 µM | Potency [2] 30.4 µM and 25.1 µM
inactive: Potency [3] | Potency [6]

OCCN(CCO)c1nc(N2CCCCC2)c2nc(N(CCO)CCO)nc(N3CCCCC3)c2n1
inactive and 11.2 µM (active): Potency [2]
active: Potency [1] 14.1 µM | Potency [7] 31.6 µM
inactive: Potency [4] | Potency [3]

Cn1c(=O)c2[nH]cnc2n(C)c1=O
inactive: Potency [1] | Potency [2] | Potency [3] | Potency [6] | Potency [9]

CNCCCC12CCC(c3ccccc31)c1ccccc12
active: Potency [6] 12.6 µM
inactive: Potency [1] | Potency [2] | Potency [3]

CC(C)(C)C(=O)Oc1ccc(S(=O)(=O)Nc2ccccc2C(=O)NCC(=O)O)cc1
inactive: Potency [1] | Potency [2] | Potency [3] | Potency [6]

CN(C)CCOC(c1ccccc1)c1ccccc1
inactive: Potency [1] | Potency [2] | Potency [3] | Potency [6]

CC12CC3CC(C)(C1)CC(N)(C3)C2
active: Potency [7] 11.2 µM and 39.8 µM
inactive: Potency [1] | Potency [2] | Potency [4] | max response [8] 23.1% | Potency [3] | Potency [9]

CC(CCc1ccc(O)cc1)NCCc1ccc(O)c(O)c1 (stereo unspecified)
inactive: Potency [1] | Potency [2] | max response [8] 27% | Potency [5]
active: Potency [7] 31.6 µM and 39.8 µM and 50.1 µM

NC12CC3CC(CC(C3)C1)C2
inactive: Potency [1] | Potency [2] | Potency [4] | Potency [7] | max response [8] 12.2% and 7.67% | Potency [3] | Potency [6]

CN1CCC(=C2c3ccccc3C=Cc3ccccc32)CC1
active: Potency [7] 20 µM and 15.8 µM | Potency [9] 2.19 µM
inactive: Potency [1] | Potency [2] | Potency [4] | Potency [5]

CCCNCC(O)COc1ccccc1C(=O)CCc1ccccc1 (stereo unspecified)
inactive: Potency [1] | Potency [2] | Potency [4] | Potency [7] | Potency [3]

COc1ccccc1OCCNCC(O)COc1cccc2[nH]c3ccccc3c12 (stereo unspecified)
active: Potency [4] 44.7 µM and 35.5 µM | Potency [8] 25.1 µM | Potency [9] 1.95 µM
inactive: Potency [1] | Potency [2] | Potency [7] | Potency [3]

Clc1ccc2c(c1)C(N1CCNCC1)=Nc1ccccc1O2
active: Potency [9] 4.36 µM
inactive: Potency [1] | Potency [2] | Potency [4] | Potency [7] | max response [8] -4.18% | Potency [3] | Potency [6] | Potency [5]

CN(C)C(=O)C(CCN1CCC(O)(c2ccc(Cl)cc2)CC1)(c1ccccc1)c1ccccc1
inactive: Potency [1] | Potency [2]

CCOC(=O)C(C)(C)Oc1ccc(Cl)cc1
inactive: Potency [1] | Potency [2] | Potency [3] | Potency [6]

CN(C)c1nc(N(C)C)nc(N(C)C)n1
inactive: Potency [1] | Potency [2] | Potency [3] | Potency [6]

CN1CCC(=C2c3ccccc3CC(=O)c3sccc32)CC1
inactive: Potency [1] | Potency [2] | Potency [4] | max response [8] 19.1% | Potency [3] | Potency [6] | Potency [5]
active: Potency [7] 20 µM and 25.1 µM | Potency [9] 1.38 µM

NCCS(=O)(=O)O
inactive: Potency [1] | Potency [2] | Potency [3] | Potency [6]

CC(C)(Oc1ccc(C2CC2(Cl)Cl)cc1)C(=O)O (stereo unspecified)
inactive: Potency [1] | Potency [2] | Potency [3] | Potency [6] | Potency [9]

Cn1cnc2c1c(=O)[nH]c(=O)n2C
inactive: Potency [1] | Potency [2] | Potency [3] | Potency [6]

NC(=O)OCC(COC(N)=O)c1ccccc1
inactive: Potency [1] | Potency [2] | Potency [3] | Potency [6] | Potency [9] | Potency [5]
